Measured values reported in the supplement of paper PMC9694430.
Structures can show the parent of a compound that is named as a salt.

What was measured:
Test in all cases: thermal shift delta Tm vs DMSO control; higher = stronger stabilization (binding)
Details in all cases: 12.5 µM; protein concentration 2 µM
LOC_OS02G45750-cb003 = test system: LOC_OS02G45750-cb003
Summary of the method: (§1)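 Thermal shift values come from differential scanning fluorimetry on purified rice kinase domains made in E. coli, with melting temperatures obtained from Boltzmann fits. Samples of 19.5 μl held 2 μM kinase, 100 mM potassium phosphate pH 7.5, 150 mM NaCl, 10% glycerol, 5 × SYPRO Orange and compound in DMSO, and were heated from 25°C to 95°C at 0.05°C/s. Each shift is a triplicate mean relative to the DMSO-only protein sample.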

LOC_OS02G54510-cb004 = test system: LOC_OS02G54510-cb004
Summary of the method: as §1

LOC_OS03G04050-cb001 = test system: LOC_OS03G04050-cb001
Summary of the method: as §1

LOC_OS03G12390-cb001 = test system: LOC_OS03G12390-cb001
Summary of the method: as §1

LOC_OS03G27990-cb004 = test system: LOC_OS03G27990-cb004
Summary of the method: as §1

LOC_OS03G50450-cb001 = test system: LOC_OS03G50450-cb001
Summary of the method: as §1

LOC_OS03G50810-cb003 = test system: LOC_OS03G50810-cb003
Summary of the method: as §1

LOC_OS04G35114-cb001 = test system: LOC_OS04G35114-cb001
Summary of the method: as §1

LOC_OS04G38480-cb003 = test system: T1, LOC_OS04G38480-cb003
T1 sequence (whole entry): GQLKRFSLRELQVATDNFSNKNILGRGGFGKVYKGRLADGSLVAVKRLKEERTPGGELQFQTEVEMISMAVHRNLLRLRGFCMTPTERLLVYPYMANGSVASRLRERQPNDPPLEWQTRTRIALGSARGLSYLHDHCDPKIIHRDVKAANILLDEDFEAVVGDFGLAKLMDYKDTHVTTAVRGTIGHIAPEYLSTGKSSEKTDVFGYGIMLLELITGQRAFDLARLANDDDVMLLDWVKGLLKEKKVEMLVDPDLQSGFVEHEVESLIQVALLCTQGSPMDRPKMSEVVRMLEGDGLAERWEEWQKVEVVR
Summary of the method: as §1

LOC_OS04G41100-cb001 = test system: T2, LOC_OS04G41100-cb001
T2 sequence (whole entry): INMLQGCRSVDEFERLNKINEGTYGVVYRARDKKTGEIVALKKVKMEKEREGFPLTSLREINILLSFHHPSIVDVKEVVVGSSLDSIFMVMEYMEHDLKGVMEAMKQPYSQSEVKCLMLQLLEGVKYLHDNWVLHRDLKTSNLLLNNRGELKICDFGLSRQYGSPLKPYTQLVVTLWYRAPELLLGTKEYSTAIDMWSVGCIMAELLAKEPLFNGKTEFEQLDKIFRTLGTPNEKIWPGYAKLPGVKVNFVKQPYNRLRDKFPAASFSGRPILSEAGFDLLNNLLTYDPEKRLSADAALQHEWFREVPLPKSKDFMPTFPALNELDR
Summary of the method: as §1

LOC_OS04G57630-cb004 = test system: LOC_OS04G57630-cb004
Summary of the method: as §1

LOC_OS05G07850-cb002 = test system: LOC_OS05G07850-cb002
Summary of the method: as §1

LOC_OS05G16824-cb004 = test system: LOC_OS05G16824-cb004
Summary of the method: as §1

LOC_OS05G28520-cb001 = test system: LOC_OS05G28520-cb001
Summary of the method: as §1

LOC_OS05G30820-cb001 = test system: LOC_OS05G30820-cb001
Summary of the method: as §1

LOC_OS05G43570-cb004 = test system: LOC_OS05G43570-cb004
Summary of the method: as §1

LOC_OS06G16330-cb003 = test system: LOC_OS06G16330-cb003
Summary of the method: as §1

LOC_OS06G22820-cb001 = test system: T3, LOC_OS06G22820-cb001
T3 sequence (whole entry): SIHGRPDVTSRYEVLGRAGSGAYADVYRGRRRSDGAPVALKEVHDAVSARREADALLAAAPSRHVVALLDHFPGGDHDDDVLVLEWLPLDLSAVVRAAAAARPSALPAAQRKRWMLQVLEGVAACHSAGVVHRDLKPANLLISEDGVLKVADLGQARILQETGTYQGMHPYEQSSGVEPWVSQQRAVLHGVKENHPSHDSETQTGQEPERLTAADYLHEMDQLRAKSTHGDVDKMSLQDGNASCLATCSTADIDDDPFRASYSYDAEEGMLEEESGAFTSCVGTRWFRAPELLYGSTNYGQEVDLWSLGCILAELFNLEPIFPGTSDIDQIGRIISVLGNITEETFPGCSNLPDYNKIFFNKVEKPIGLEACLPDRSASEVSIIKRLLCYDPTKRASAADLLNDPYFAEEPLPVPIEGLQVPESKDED
Summary of the method: as §1

LOC_OS07G06570-cb004 = test system: LOC_OS07G06570-cb004
Summary of the method: as §1

LOC_OS07G07230-cb001 = test system: LOC_OS07G07230-cb001
Summary of the method: as §1
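Note: purified Escherichia coli-expressed rice kinase domain construct.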

LOC_OS06G16330-cb003, sequence (as listed by the source): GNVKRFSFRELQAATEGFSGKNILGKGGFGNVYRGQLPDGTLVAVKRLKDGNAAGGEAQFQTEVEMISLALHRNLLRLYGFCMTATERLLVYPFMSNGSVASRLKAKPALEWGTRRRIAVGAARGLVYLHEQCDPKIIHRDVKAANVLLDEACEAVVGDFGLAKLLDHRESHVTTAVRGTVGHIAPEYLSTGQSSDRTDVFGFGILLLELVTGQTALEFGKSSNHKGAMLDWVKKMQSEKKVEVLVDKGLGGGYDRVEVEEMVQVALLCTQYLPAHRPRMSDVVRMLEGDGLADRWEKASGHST

| Structure (SMILES) | thermal shift delta Tm (LOC_OS02G45750-cb003) | thermal shift delta Tm (LOC_OS02G54510-cb004) | thermal shift delta Tm (LOC_OS03G04050-cb001) | thermal shift delta Tm (LOC_OS03G12390-cb001) | thermal shift delta Tm (LOC_OS03G27990-cb004) | thermal shift delta Tm (LOC_OS03G50450-cb001) | thermal shift delta Tm (LOC_OS03G50810-cb003) | thermal shift delta Tm (LOC_OS04G35114-cb001) | thermal shift delta Tm (LOC_OS04G38480-cb003) | thermal shift delta Tm (LOC_OS04G41100-cb001) | thermal shift delta Tm (LOC_OS04G57630-cb004) | thermal shift delta Tm (LOC_OS05G07850-cb002) | thermal shift delta Tm (LOC_OS05G16824-cb004) | thermal shift delta Tm (LOC_OS05G28520-cb001) | thermal shift delta Tm (LOC_OS05G30820-cb001) | thermal shift delta Tm (LOC_OS05G43570-cb004) | thermal shift delta Tm (LOC_OS06G16330-cb003) | thermal shift delta Tm (LOC_OS06G22820-cb001) | thermal shift delta Tm (LOC_OS07G06570-cb004) | thermal shift delta Tm (LOC_OS07G07230-cb001) |
| --- | --- | --- | --- | --- | --- | --- | --- | --- | --- | --- | --- | --- | --- | --- | --- | --- | --- | --- | --- | --- |
| Nc1ncc(-c2ccnc(Nc3ccncc3)n2)c(CC2CC2)n1 | 2.65 °C | 0.44 °C | 0.08 °C | 0.7 °C | 0.32 °C | 0.09 °C | 0.92 °C | 1.69 °C | 2.3 °C | 0.78 °C | 0.81 °C | 7.15 °C | 0.92 °C | 0.45 °C | 0.44 °C | 0.4 °C | 3.58 °C | 0.78 °C | 1.03 °C | -0.19 °C |
| C[C@@H](Nc1cc(F)cc(F)c1)c1cc(C(=O)N(C)C)cc2c(=O)cc(N3CCOCC3)oc12 | -0.34 °C | -0.01 °C | 0.03 °C | 0 °C | 0.1 °C | -0.15 °C | 0.15 °C | 0.51 °C | 1.21 °C | 0.16 °C | 0.46 °C | -0.67 °C | -4.22 °C | 0.89 °C | 0.53 °C | 0.2 °C | -0.67 °C | 0.43 °C | 1.06 °C | 0.35 °C |
| CCS(=O)(=O)c1cccc(-c2cc(C(=O)NC3CCN(C)CC3)c(C)c3[nH]c4ncc(C)cc4c23)c1 | 5.63 °C | 2.03 °C | -0.02 °C | 6.67 °C | 3.82 °C | 3.53 °C | 5.67 °C | 6.23 °C | 3.14 °C | 0.65 °C | 2.61 °C | 13.6 °C | 10.6 °C | 2.38 °C | 3.26 °C | 0.4 °C | 8.47 °C | -0.41 °C | 0.61 °C | 0.94 °C |
| COCCOc1ccc2c(c1)ncn2-c1ccc2cccc(N3CCC(N)CC3)c2n1 | 16.5 °C | 0.43 °C | 0.25 °C | 1.73 °C | 6.71 °C | 0.27 °C | 8.81 °C | 10 °C | 2.9 °C | 0.51 °C | 6.59 °C | 16.7 °C | 12.6 °C | -0.07 °C | 1.5 °C | 0.49 °C | 7.19 °C | 0.77 °C | 1.03 °C | 0.19 °C |
| CNc1nc(Nc2cn(C(C)(C)C#N)nc2C)ncc1C(F)(F)F | 0.99 °C | 0.1 °C | 0.32 °C | 0.28 °C | 0.39 °C | 0.78 °C | 0.62 °C | 1.36 °C | 1.34 °C | 0.22 °C | 0.21 °C | 3.12 °C | 1.76 °C | 0.47 °C | 0.36 °C | 0.56 °C | 0.81 °C | 0.4 °C | 0.68 °C | -0.13 °C |
| O=C(/C=C/c1ccc2ccccc2n1)c1ccncc1 | 4.53 °C | -0.52 °C | 0.27 °C | -1.09 °C | 0.7 °C | 0.7 °C | 0.37 °C | 4.4 °C | 4.06 °C | 2.67 °C | 3.08 °C | 9.31 °C | 4.2 °C | 0.46 °C | 0.47 °C | 0.37 °C | 1.41 °C | 0.76 °C | 0.69 °C | 0.31 °C |
| O=C(Nc1cccc(Cl)c1)Nc1ncc(CCNc2ncnc3ccsc23)s1 [SNS-314 Mesylate] | 0.93 °C | 0.38 °C | 1.02 °C | 1.77 °C | 0.36 °C | 0.82 °C | 0.75 °C | 1.73 °C | 2.48 °C | 1.12 °C | 2.15 °C | 7.18 °C | 2.52 °C | 1.77 °C | 0.46 °C | 1.08 °C | 4.68 °C | 1.24 °C | 0.91 °C | -0.06 °C |
| O=C(O)c1ccc(Nc2ncc3c(n2)-c2ccc(Cl)cc2C(c2c(F)cccc2F)=NC3)cc1 | 0.27 °C | 1.01 °C | 0.54 °C | -0.49 °C | 0.21 °C | 0.06 °C | 0.12 °C | 0.54 °C | 0.01 °C | 0.55 °C | -0.29 °C | 4.66 °C | -1.88 °C | 0.62 °C | 0.22 °C | 0.24 °C | -0.12 °C | 0.97 °C | 0.4 °C | 0.33 °C |
| COc1cc2ncnc(Oc3cccc(NC(=O)Nc4cc(C(C)(C)C(F)(F)F)on4)c3)c2cc1OC | 0.81 °C | 1.05 °C | 0.36 °C | 0.21 °C | 0.47 °C | 0.59 °C | 0.19 °C | 0.57 °C | 0.16 °C | 0.2 °C | 0.6 °C | 2.95 °C | -2.76 °C | 0.72 °C | 0.54 °C | 0.45 °C | 0.19 °C | 0.58 °C | 1.77 °C | 0.79 °C |
| COc1cc(C(=O)N2CCC(N3CCN(C)CC3)CC2)ccc1Nc1ncc2c(n1)N(C)c1ccccc1C(=O)N2C | 1.73 °C | 0.29 °C | 0.41 °C | 3.59 °C | 0.46 °C | 0.37 °C | 0.68 °C | 0.65 °C | 3.81 °C | 0.27 °C | 0.47 °C | 4.15 °C | -2.69 °C | 0.06 °C | 0.42 °C | -1.79 °C | 0.93 °C | 0.32 °C | 0.88 °C | 0.74 °C |
| Oc1cccc(-c2nc(N3CCOCC3)c3oc4ncccc4c3n2)c1 | -0.07 °C | -0.06 °C | 0.32 °C | 0.43 °C | 0.03 °C | 0.47 °C | 0.16 °C | 0.22 °C | 1.17 °C | 0.89 °C | -0.25 °C | 0.47 °C | 1.57 °C | 0.51 °C | 0.49 °C | 0.69 °C | 0.07 °C | 0.82 °C | 1.15 °C | 0.33 °C |
| COCCOc1cnc2ccn([C@H](C)c3nnc4c(F)cc(-c5cnn(C)c5)cn34)c(=O)c2c1 | 1.08 °C | -0.12 °C | 0.22 °C | -0.12 °C | 0.2 °C | 0.05 °C | -0.09 °C | 0.69 °C | 0.41 °C | 0.65 °C | 0.33 °C | 0.47 °C | -0.61 °C | 0.19 °C | 0.72 °C | 0.35 °C | 2.3 °C | 0.29 °C | 1.07 °C | 0.81 °C |
| O=c1ncn2nc(Sc3ccc(F)cc3F)ccc2c1-c1c(Cl)cccc1Cl | 0.54 °C | -0.07 °C | 0.23 °C | 0.07 °C | -0.01 °C | 0.15 °C | 0.34 °C | 0.66 °C | 1.17 °C | 0.55 °C | 0.07 °C | 0.12 °C | 0.83 °C | 0.17 °C | 0.49 °C | 0.49 °C | -0.01 °C | 0.66 °C | 0.75 °C | 0.14 °C |
